Results: the supplement of paper PMC10849652
Of roughly 8,800 targets only a part is listed; those with a hit were picked by preference. About 0.5% of all pairs of compound and target were hits.

Tests used:
Assay in all cases: log2 fold change, soluble protein after heating vs DMSO (PISA); higher = thermal stabilisation; K562 lysate, 10 uM; active = over 0.2 and 3.5 SD of the protein, either way, in both replicates (recomputed)
erlotinib = compound: C#Cc1cccc(Nc2ncnc3cc(OCCOC)c(OCCOC)cc23)c1 [erlotinib]
How it was run: (§1)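 Dounce homogenisation of K562 pellets in PBS pH 7.4 with 1 mM MgCl2 produced a crude extract, used at 1 mg/mL protein. Exposure to 10 μM compound lasted 30 min, and aliquots were then heated for 3 min across 48°C-58°C, pooled and brought to 0.5% NP-40 at 4°C. The supernatant after 21,000xg for 90 min was quantified by TMTpro 16plex LC-MS/MS with channel sums equalised. Duplicate values are given as log-two fold change in thermal stability relative to solvent controls.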

[1] = compound: C/C(=N\NC(=O)C1=CC(=CC=C1)S(=O)(=O)N2CCOCC2)/C3=C(C=CC(=C3)Cl)O
How it was run: as §1

[2] = compound: C1=CC(=CC=C1C2=NC3=C(N2)C=C(C=C3)C(=O)N)OC4=CC=C(C=C4)Cl
How it was run: as §1

[3] = compound: C1=CC2=C(C=CC(=C2)/C=C\3/C(=O)NC(=NCC4=CC=CS4)S3)N=C1
How it was run: as §1

[4] = compound: C1=CC2=NC=CN=C2C=C1/C=C/3\C(=O)NC(=O)S3
How it was run: as §1

[5] = compound: C1=CC=C(C=C1)C2=NC(=C(N2)C3=CC=NC=C3)C4=CC(=C(C=C4)Cl)O
How it was run: as §1

[6] = compound: C1=CC=C2C(=C1)C3=NNC4=CC=CC(=C43)C2=O
How it was run: as §1

[7] = compound: C1CCN(C1)C(=O)NC2=CC=CC(=C2)NC3=NC=C(C(=N3)NCCC4=CN=CN4)Br
How it was run: as §1

[8] = compound: C1CN(CCC1(CC2=CC=C(C=C2)Cl)N)C3=NC=NC4=C3C=CN4
How it was run: as §1

IRAK-1-4 Inhibitor I = compound: C1COCCN1CCN2C3=CC=CC=C3N=C2NC(=O)C4=CC(=CC=C4)[N+](=O)[O-] [IRAK-1-4 Inhibitor I]
How it was run: as §1

Measured: log2 fold change

UBE3C (UniProt Q15386)
inactive: erlotinib 0.035 | [1] -0.061 | [2] -0.067 | [3] 0.011 | [4] -0.036 | [5] -0.01 | [6] -0.022 | [7] 0.027 | [8] 0.049 | IRAK-1-4 Inhibitor I 0

TUBB3 (UniProt Q13509)
inactive: erlotinib 0.025 | [1] -0.089 | [2] 0.016 | [3] -0.004 | [4] 0.001 | [5] -0.019 | [6] -0.025 | [7] 0.018 | [8] 0.03 | IRAK-1-4 Inhibitor I 0.006

TTMP isoform 3 (UniProt Q5BVD1)
Sequence of UniProt Q5BVD1 (Q5BVD1 whole entry, looked up): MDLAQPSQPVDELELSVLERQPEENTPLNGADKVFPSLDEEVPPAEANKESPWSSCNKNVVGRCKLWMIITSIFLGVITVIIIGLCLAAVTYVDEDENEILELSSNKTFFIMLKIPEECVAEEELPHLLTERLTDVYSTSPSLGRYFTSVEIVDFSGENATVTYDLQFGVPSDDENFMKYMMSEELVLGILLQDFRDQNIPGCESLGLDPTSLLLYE
inactive: erlotinib 0.121 | [1] -0.173 | [2] -0.023 | [3] -0.106 | [4] -0.026 | [5] -0.026 | [6] -0.08 | [7] -0.05 | [8] 0.086 | IRAK-1-4 Inhibitor I 0.193

UBA1 (UniProt P22314)
inactive: erlotinib 0.034 | [1] 0.017 | [2] -0.022 | [3] 0.003 | [4] 0.004 | [5] 0.002 | [6] -0.044 | [7] 0 | [8] 0.02 | IRAK-1-4 Inhibitor I -0.013

TBRG4 (UniProt Q969Z0)
inactive: erlotinib 0.033 | [1] -0.048 | [2] -0.036 | [3] 0.001 | [4] 0.013 | [5] -0.044 | [6] -0.031 | [7] 0.013 | [8] 0.008 | IRAK-1-4 Inhibitor I -0.009

TBCE (UniProt Q15813)
Sequence of UniProt Q15813 (Q15813 whole entry, looked up): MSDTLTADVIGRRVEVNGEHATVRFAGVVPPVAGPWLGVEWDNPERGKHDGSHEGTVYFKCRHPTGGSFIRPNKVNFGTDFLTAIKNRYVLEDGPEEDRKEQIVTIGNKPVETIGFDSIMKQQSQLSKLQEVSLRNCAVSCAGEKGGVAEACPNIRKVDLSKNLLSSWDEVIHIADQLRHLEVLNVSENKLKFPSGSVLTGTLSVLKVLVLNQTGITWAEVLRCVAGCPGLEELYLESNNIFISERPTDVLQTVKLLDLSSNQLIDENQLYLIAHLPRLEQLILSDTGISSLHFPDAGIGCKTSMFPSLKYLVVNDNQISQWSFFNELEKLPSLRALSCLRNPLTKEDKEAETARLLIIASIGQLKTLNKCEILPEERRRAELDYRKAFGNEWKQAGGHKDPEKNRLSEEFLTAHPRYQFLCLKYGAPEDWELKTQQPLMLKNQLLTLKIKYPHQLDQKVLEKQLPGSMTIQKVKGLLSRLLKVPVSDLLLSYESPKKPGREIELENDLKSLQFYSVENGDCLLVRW
inactive: erlotinib 0.02 | [1] 0.049 | [2] -0.016 | [3] 0.004 | [4] 0.014 | [5] 0.001 | [6] -0.07 | [7] -0.027 | [8] 0.038 | IRAK-1-4 Inhibitor I -0.002

TUBB4B (UniProt P68371)
Sequence of UniProt P68371 (P68371 whole entry, looked up): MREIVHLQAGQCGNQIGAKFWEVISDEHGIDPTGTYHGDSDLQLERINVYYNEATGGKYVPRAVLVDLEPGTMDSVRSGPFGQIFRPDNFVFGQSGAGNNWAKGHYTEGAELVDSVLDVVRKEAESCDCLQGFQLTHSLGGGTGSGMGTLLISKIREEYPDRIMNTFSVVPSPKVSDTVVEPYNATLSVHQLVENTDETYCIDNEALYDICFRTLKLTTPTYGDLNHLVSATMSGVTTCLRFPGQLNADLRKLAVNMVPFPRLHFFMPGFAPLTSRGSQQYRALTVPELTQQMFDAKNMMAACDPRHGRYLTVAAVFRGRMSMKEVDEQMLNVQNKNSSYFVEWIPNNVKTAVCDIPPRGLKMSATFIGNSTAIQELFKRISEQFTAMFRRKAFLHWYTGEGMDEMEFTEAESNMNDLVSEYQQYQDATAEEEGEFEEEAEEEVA
inactive: erlotinib 0.008 | [1] -0.059 | [2] 0.019 | [3] -0.018 | [4] 0.005 | [5] -0.024 | [6] -0.011 | [7] 0.019 | [8] 0.03 | IRAK-1-4 Inhibitor I 0.04

TBC1D20 isoform 3 (UniProt Q96BZ9)
inactive: erlotinib -0.073 | [1] 0.142 | [2] -0.113 | [3] 0.043 | [4] 0.117 | [5] -0.038 | [6] -0.018 | [7] 0.033 | [8] 0.023 | IRAK-1-4 Inhibitor I 0.132

TMEM177 (UniProt Q53S58)
Sequence of UniProt Q53S58 (Q53S58 whole entry, looked up): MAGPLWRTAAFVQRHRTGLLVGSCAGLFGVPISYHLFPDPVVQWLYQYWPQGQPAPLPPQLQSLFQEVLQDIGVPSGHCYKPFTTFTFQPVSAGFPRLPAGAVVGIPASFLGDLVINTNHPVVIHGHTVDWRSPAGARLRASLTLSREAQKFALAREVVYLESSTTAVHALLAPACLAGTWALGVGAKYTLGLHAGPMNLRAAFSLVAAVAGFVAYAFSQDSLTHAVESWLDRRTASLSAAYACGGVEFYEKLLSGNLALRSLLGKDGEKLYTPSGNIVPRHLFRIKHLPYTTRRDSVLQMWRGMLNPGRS
inactive: erlotinib 0.042 | [1] 0.06 | [2] -0.042 | [3] 0.016 | [4] -0.019 | [5] -0.054 | [6] 0.148 | [7] 0.019 | [8] 0.005 | IRAK-1-4 Inhibitor I 0

TPP2 (UniProt Q5VZU9)
inactive: erlotinib 0.043 | [1] -0.036 | [2] 0.086 | [3] -0.012 | [4] 0 | [5] 0.131 | [6] -0.013 | [7] 0 | [8] 0.066 | IRAK-1-4 Inhibitor I 0.005

TYMS (UniProt P04818)
inactive: erlotinib 0.016 | [1] 0.041 | [2] 0.011 | [3] -0.032 | [4] 0.032 | [5] -0.026 | [6] 0.019 | [7] 0.035 | [8] -0.004 | IRAK-1-4 Inhibitor I -0.008

UFSP2 (UniProt Q9NUQ7)
inactive: erlotinib -0.04 | [1] -0.034 | [2] 0.028 | [3] 0.098 | [4] -0.015 | [5] -0.042 | [6] -0.055 | [7] -0.026 | [8] -0.037 | IRAK-1-4 Inhibitor I 0.023

TDRD3 isoform 3 (UniProt Q9H7E2)
Sequence of UniProt Q9H7E2 (Q9H7E2 whole entry, looked up): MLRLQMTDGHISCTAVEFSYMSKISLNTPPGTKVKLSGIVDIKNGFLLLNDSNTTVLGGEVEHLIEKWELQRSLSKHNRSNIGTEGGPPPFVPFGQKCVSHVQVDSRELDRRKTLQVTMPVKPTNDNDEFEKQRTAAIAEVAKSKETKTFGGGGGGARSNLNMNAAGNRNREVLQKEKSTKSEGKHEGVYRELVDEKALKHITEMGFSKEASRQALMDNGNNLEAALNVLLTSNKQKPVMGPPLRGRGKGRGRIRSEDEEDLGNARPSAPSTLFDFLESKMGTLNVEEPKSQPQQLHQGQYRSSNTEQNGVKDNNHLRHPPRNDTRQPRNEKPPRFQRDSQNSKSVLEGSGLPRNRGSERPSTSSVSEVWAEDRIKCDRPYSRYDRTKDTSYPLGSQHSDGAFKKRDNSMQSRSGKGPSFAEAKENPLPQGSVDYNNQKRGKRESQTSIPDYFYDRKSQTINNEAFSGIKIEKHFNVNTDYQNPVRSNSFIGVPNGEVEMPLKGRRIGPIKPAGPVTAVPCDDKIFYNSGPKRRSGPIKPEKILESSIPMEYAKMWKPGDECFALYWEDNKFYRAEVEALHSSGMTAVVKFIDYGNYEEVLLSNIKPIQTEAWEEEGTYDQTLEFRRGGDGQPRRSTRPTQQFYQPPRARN
inactive: erlotinib 0.051 | [1] -0.029 | [2] -0.019 | [3] 0.086 | [4] 0.005 | [5] 0.257 | [6] -0.085 | [7] -0.059 | [8] 0 | IRAK-1-4 Inhibitor I 0.051

TLK2 isoform 2 (UniProt Q86UE8)
inactive: erlotinib -0.071 | [1] -0.076 | [2] 0.054 | [3] -0.006 | [4] 0.014 | [5] 0.001 | [6] 0.171 | [7] -0.012 | [8] 0.021 | IRAK-1-4 Inhibitor I -0.058

TMPO (UniProt P42166)
inactive: erlotinib 0.026 | [1] -0.038 | [2] 0.012 | [3] -0.097 | [4] -0.03 | [5] -0.024 | [6] -0.026 | [7] -0.004 | [8] 0.005 | IRAK-1-4 Inhibitor I 0.008

TIMM44 (UniProt O43615)
inactive: erlotinib -0.019 | [1] -0.02 | [2] -0.008 | [3] -0.019 | [4] 0.041 | [5] -0.012 | [6] 0.03 | [7] -0.019 | [8] 0.004 | IRAK-1-4 Inhibitor I -0.011

TRIM33 isoform 2 (UniProt Q9UPN9)
inactive: erlotinib 0.004 | [1] -0.016 | [2] 0.014 | [3] 0.004 | [4] -0.002 | [5] 0.003 | [6] 0.008 | [7] -0.03 | [8] 0.006 | IRAK-1-4 Inhibitor I -0.02

UBR4 (UniProt Q5T4S7)
inactive: erlotinib 0 | [1] 0.039 | [2] -0.016 | [3] 0.017 | [4] -0.006 | [5] 0.008 | [6] -0.01 | [7] -0.021 | [8] 0.002 | IRAK-1-4 Inhibitor I -0.009

TBC1D23 (UniProt Q9NUY8)
Sequence of UniProt Q9NUY8 (Q9NUY8 whole entry, looked up): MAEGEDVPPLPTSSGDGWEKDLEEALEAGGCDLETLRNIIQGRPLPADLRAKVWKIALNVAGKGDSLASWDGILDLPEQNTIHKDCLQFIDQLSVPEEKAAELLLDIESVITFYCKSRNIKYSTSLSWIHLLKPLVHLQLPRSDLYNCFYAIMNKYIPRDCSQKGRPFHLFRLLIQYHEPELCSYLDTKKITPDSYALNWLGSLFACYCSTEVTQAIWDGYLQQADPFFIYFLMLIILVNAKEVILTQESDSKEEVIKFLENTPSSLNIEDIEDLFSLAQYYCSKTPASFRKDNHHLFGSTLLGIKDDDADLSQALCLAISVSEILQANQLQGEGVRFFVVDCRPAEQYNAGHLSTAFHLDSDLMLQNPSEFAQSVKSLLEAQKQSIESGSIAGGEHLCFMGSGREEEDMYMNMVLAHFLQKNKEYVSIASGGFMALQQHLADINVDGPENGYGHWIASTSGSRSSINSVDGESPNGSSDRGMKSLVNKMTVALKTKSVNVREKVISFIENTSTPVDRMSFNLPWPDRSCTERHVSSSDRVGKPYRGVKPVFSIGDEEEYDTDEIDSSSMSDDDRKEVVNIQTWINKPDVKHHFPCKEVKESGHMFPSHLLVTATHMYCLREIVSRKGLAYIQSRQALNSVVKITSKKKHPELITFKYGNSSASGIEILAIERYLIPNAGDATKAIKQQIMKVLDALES
inactive: erlotinib 0.003 | [1] -0.01 | [2] 0.017 | [3] 0.022 | [4] -0.015 | [5] 0.011 | [6] -0.018 | [7] -0.018 | [8] -0.001 | IRAK-1-4 Inhibitor I 0

TROAP (UniProt Q12815)
Sequence of UniProt Q12815 (Q12815 whole entry, looked up): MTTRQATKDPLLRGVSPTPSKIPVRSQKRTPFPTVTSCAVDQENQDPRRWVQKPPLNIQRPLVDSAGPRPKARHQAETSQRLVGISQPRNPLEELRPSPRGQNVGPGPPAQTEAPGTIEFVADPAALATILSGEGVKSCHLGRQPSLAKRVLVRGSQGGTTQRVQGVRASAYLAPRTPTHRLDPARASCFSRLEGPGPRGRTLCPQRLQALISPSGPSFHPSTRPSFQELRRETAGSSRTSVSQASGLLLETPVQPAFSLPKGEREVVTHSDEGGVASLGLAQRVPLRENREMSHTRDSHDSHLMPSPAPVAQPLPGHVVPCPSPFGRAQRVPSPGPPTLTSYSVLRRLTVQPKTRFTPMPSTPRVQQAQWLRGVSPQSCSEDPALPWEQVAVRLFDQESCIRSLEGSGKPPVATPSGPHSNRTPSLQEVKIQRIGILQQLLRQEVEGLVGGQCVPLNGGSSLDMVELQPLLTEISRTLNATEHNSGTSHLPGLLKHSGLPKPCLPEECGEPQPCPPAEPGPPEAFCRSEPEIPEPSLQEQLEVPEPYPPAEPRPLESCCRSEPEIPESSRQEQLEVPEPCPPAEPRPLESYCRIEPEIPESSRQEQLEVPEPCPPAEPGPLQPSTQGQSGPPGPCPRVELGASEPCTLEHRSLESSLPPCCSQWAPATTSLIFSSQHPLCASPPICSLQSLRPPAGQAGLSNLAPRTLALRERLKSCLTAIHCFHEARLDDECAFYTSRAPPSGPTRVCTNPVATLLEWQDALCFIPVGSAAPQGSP
inactive: erlotinib -0.023 | [1] -0.02 | [2] 0.028 | [3] -0.036 | [4] -0.054 | [5] 0.017 | [6] -0.027 | [7] 0.035 | [8] 0.104 | IRAK-1-4 Inhibitor I -0.011

TYW3 (UniProt Q6IPR3)
Sequence of UniProt Q6IPR3 (Q6IPR3 whole entry, looked up): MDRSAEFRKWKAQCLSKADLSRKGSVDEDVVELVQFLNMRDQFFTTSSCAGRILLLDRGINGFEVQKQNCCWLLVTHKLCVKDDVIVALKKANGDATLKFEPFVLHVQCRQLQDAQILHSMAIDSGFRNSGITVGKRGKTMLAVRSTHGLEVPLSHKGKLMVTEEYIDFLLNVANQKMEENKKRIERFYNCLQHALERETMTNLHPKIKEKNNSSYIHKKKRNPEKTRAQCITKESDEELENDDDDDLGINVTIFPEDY
inactive: erlotinib -0.002 | [1] 0.003 | [2] 0.063 | [3] -0.032 | [4] -0.008 | [5] 0.002 | [6] -0.07 | [7] -0.054 | [8] 0.014 | IRAK-1-4 Inhibitor I 0.018

TMEM199 (UniProt Q8N511)
Sequence of UniProt Q8N511 (Q8N511 whole entry, looked up): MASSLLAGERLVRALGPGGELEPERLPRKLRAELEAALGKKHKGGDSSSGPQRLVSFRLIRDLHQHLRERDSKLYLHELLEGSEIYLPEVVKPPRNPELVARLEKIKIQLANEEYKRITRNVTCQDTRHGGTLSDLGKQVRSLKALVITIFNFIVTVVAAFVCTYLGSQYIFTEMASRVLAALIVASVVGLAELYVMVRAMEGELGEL
inactive: erlotinib 0.002 | [1] -0.03 | [2] -0.034 | [3] 0.032 | [4] 0.018 | [5] -0.013 | [6] -0.087 | [7] -0.065 | [8] 0.027 | IRAK-1-4 Inhibitor I -0.033

TRIM33 (UniProt H0Y612)
inactive: erlotinib -0.006 | [1] -0.002 | [2] 0.05 | [3] -0.126 | [4] -0.071 | [5] -0.01 | [6] -0.009 | [7] -0.065 | [8] -0.023 | IRAK-1-4 Inhibitor I 0.176

TUBGCP4 (UniProt Q9UGJ1)
inactive: erlotinib -0.017 | [1] -0.017 | [2] -0.007 | [3] 0.015 | [4] -0.018 | [5] -0.01 | [6] -0.028 | [7] 0.133 | [8] 0.045 | IRAK-1-4 Inhibitor I 0.052

UBAP2 (UniProt Q5T6F2)
inactive: erlotinib -0.02 | [1] -0.02 | [2] 0.032 | [3] 0.01 | [4] 0.022 | [5] -0.159 | [6] 0.016 | [7] -0.009 | [8] 0.001 | IRAK-1-4 Inhibitor I 0.016

TBL2 (UniProt Q9Y4P3)
inactive: erlotinib -0.019 | [1] 0.061 | [2] -0.027 | [3] 0.061 | [4] -0.023 | [5] 0.038 | [6] -0.06 | [7] -0.027 | [8] 0.001 | IRAK-1-4 Inhibitor I -0.022

TRAPPC12 (UniProt Q8WVT3)
Sequence of UniProt Q8WVT3 (Q8WVT3 whole entry, looked up): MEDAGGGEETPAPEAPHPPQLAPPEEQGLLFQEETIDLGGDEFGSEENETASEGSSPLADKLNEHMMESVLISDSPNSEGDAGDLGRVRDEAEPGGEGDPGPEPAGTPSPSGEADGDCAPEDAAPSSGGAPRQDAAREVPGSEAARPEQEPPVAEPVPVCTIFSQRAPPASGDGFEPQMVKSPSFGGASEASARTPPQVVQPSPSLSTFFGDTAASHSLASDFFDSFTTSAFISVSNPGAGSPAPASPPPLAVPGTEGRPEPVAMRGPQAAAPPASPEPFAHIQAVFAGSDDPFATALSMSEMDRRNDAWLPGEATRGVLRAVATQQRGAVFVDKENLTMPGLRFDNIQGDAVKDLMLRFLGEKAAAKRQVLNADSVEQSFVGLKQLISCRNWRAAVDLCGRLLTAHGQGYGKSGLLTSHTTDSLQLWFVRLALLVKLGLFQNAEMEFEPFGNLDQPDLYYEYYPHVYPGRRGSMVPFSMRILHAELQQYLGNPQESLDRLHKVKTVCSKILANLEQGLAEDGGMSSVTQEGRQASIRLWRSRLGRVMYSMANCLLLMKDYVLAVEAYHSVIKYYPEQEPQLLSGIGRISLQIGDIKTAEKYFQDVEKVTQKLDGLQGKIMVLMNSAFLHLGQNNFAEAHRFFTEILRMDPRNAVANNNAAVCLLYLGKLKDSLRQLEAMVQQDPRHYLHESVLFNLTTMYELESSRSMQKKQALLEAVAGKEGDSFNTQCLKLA
inactive: erlotinib -0.049 | [1] -0.01 | [2] -0.048 | [3] -0.047 | [4] -0.018 | [5] -0.005 | [6] -0.061 | [7] -0.003 | [8] -0.005 | IRAK-1-4 Inhibitor I 0.027

TLE3 isoform 4 (UniProt Q04726)
inactive: erlotinib 0.005 | [1] -0.025 | [2] 0.03 | [3] -0.012 | [4] 0 | [5] 0.016 | [6] -0.002 | [7] -0.006 | [8] 0.029 | IRAK-1-4 Inhibitor I -0.016

TPD52L2 isoform 7 (UniProt O43399)
inactive: erlotinib -0.044 | [1] -0.028 | [2] 0.085 | [3] 0.015 | [4] 0 | [5] 0.017 | [6] 0.036 | [7] 0.029 | [8] -0.004 | IRAK-1-4 Inhibitor I -0.031

TMEM167B (UniProt Q9NRX6)
Sequence of UniProt Q9NRX6 (Q9NRX6 whole entry, looked up): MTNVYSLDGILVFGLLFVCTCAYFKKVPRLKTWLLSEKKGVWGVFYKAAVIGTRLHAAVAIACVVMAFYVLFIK
inactive: erlotinib -0.061 | [1] -0.016 | [2] -0.006 | [3] -0.042 | [4] -0.044 | [5] -0.002 | [6] 0.013 | [7] -0.056 | [8] 0.036 | IRAK-1-4 Inhibitor I -0.014
